CTSL1 counter – Fasciola hepatica cathepsin L1 inhibitors, primary screen, counter-screen for PFM18AAP inhibitor project, biochemical, QFRET, fluorogenic peptide substrate; inhibition, % at 5.96 µM; 300,000 tested, 0.49% active; recombinant F. hepatica cathepsin L1, Z-Leu-Arg-MCA fluorescence; AID 1906, 2009;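 active = inhibition above the mean of all tested compounds plus 3 SD, set per screening campaign, cut at about 17% in these data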;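 also: 0% = plate median of test compound wells and 100% = 1 µM Z-Phe-Ala-diazomethylketone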
Rin1 Abl inh – inhibitors of Rin1-Abl protein binding, primary screen, biochemical, TR-FRET; Tyrosine-protein kinase ABL1 (Homo sapiens) + Ras and Rab interactor 1 (Homo sapiens), …; inhibition, % at 7.35 µM; 360,000 tested, 0.4% active; AID 588664, 2011; in the data active = inhibition above about 5%, passing the limit was not always enough
Target sequence (P00519 whole entry, looked up): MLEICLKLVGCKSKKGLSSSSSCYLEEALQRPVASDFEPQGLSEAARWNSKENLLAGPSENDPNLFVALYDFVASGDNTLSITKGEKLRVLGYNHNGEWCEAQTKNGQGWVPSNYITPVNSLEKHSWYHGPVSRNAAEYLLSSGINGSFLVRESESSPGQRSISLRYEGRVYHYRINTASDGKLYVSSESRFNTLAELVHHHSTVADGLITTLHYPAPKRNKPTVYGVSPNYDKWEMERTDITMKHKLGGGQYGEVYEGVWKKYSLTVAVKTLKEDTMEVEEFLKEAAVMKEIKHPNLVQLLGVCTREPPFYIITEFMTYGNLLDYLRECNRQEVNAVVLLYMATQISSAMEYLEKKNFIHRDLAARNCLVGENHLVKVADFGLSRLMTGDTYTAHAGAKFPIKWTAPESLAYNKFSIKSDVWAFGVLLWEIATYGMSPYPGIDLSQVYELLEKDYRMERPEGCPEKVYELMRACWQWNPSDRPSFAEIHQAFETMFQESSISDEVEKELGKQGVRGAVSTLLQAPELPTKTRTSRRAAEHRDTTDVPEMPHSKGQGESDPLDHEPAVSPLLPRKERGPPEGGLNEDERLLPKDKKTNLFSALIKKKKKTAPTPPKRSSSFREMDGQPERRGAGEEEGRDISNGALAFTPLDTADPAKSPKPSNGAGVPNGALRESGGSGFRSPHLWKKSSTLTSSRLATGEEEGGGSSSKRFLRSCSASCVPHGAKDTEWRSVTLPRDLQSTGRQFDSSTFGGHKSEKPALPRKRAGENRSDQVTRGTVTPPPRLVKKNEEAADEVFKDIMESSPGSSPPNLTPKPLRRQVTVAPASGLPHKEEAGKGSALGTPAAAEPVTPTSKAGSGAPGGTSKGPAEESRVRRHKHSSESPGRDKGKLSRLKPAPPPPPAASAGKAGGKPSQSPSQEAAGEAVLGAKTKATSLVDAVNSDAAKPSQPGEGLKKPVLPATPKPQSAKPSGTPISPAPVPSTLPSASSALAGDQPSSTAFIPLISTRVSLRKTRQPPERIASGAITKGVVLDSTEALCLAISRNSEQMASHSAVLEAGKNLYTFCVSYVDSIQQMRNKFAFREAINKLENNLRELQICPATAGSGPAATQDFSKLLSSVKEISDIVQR
Target sequence (Q13671 whole entry, looked up): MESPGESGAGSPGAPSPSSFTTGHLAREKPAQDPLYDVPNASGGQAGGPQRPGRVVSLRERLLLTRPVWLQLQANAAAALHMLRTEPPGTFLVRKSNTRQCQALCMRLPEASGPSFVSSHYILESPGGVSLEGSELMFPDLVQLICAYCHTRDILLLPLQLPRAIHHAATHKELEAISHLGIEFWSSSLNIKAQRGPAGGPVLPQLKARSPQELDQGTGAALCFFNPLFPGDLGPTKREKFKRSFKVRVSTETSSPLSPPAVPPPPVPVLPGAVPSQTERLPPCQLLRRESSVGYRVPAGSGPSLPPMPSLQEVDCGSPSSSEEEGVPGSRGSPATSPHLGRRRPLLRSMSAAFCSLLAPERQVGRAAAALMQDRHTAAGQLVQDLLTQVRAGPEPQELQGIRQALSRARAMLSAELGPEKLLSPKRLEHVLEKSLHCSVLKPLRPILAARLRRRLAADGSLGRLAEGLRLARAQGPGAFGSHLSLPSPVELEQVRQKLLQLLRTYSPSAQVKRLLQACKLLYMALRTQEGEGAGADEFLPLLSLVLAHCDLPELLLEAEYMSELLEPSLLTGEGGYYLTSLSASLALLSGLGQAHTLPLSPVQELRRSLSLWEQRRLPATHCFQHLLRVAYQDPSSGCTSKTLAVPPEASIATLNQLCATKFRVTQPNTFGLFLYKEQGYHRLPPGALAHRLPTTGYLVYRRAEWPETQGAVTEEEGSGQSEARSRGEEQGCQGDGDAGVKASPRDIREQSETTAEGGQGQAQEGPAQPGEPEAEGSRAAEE
Calb FLC – C. albicans growth inhibition with fluconazole, primary screen, CaCi-2 strain, Alamar Blue fluorescence. C. albicans CaCi-2 (fluconazole-resistant clinical isolate) + fluconazole, 48 h. growth inhibition, % (concentration not given with the values). 300,000 tested, 0.57% active. AID 1979, 2009;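 active = growth inhibition above about 58% in most replicates, limit read from the data, passing the limit was not always enough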;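 also: all wells also contain fluconazole at 8 µg/ml as a sub-toxic cotreatment; 0% = median of DMSO wells and 100% = median of geldanamycin control wells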
M18AAP inhibitor – PfM18AAP inhibitors, malaria aminopeptidase, primary screen, biochemical, QFRET, recombinant enzyme. H-Glu-NHMec fluorogenic cleavage. 290,000 tested, 1.2% active. inhibition, % at 7.35 µM;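 active = inhibition above the campaign mean inhibition over all tested compounds plus 3 SD, cut at about 28% in these data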;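 also: 0% = plate median of test compound wells and 100% = 2 mM ZnCl2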
Active calls of the source: *; ? = inconclusive; . = no result given. An excerpt weighted towards active compounds, which were near 2.1% of everything screened.

SMILES	CTSL1 counter	Rin1 Abl inh	Calb FLC	M18AAP inhibitor
Cc1ccccc1-n1c(=O)n(Cc2ccco2)c(=O)c2[nH]cnc21	-6	2	3	-2
O=C(N/N=C/c1cccc(O)c1)c1cc(-c2ccccc2)nc2ccccc12	2	0	14	3
O=C1c2cccnc2C(=O)N1CNc1ccc(Cl)cc1	-1	3	134*	-1
Cc1[nH]c(=S)[nH]c(=O)c1Cc1c(O)ccc2ccccc12	.	1	.	.
CCCCn1c(CN2CCN(C(=O)OCC)CC2)nc2c1c(=O)n(C)c(=O)n2C	1	-4	102*	5
COc1cccc(CN2C(=O)C3(C(C#N)=C(N)OC4=C3C(=O)CCC4)c3ccccc32)c1 (centres undefined)	5	4	91*	7
Cc1ccc2c(c1)Sc1c(ccc3ccccc13)N2	-15	-1	-5	28*
CC(C)(C)C(=O)NC(=S)NNC(=O)c1sc2ccccc2c1Cl	1	0	88*	12
Cc1cccc(Cn2c(O)c(N=NC(=S)Nc3ccccc3F)c3ccccc32)c1	0	1	114*	-5
CCCOc1ccc(C(=O)CCC(=O)OCC(=O)N2CCN(S(=O)(=O)c3ccc(C)cc3C)CC2)cc1	.	2	.	.
CCc1ccc(C)c(OC(=O)c2cncc(Br)c2)c1	-16	0	9	6
CCNC(=S)NNC(=O)c1cc(-c2ccccc2C)nc2ccccc12	-2	-3	99*	-9
O=C(CSc1nc2ccccc2c(=O)n1-c1ccccc1)N1CCCc2ccccc21	36*	0	-12	5
O=c1cnnc(N/N=C/c2cccs2)[nH]1	-2	-5	-2	30*
CCC(=O)NC(c1ccc(C)cc1)c1cc(Cl)c2cccnc2c1O (centres undefined)	.	3	.	.
COc1ccccc1NC(=S)N(CCc1ccc(OC)c(OC)c1)Cc1ccccn1	18*	2	-6	-7
CCC(=O)NNc1nc2c(F)cccc2s1	-2	0	-25	31*
C=CCc1cccc(/C=N/NC(=O)C[n+]2ccccc2)c1O	-5	-6	60	29*
O=c1c2ccccc2sn1-c1cc(S(=O)(=O)N2CCOCC2)ccc1N1CCOCC1	-4	2	-1	31*
CCNC(=S)N1CCn2c(nc3ccccc32)C1	0	-1	12	-11
BrC(/C=N/Nc1nc(N2CCOCC2)nc(N2CCOCC2)n1)=C/c1ccccc1	5	0	9	21
Cc1ccc(SCc2nc3ncccn3c2Br)cc1	-3	-2	-13	-10
Cc1sc(NC(=O)CCCC(=O)O)c(C#N)c1C	-1	1	-1	30*
CC(C)C[C@H](N)c1nnc(SCC(=O)Nc2ccc(Br)cc2)o1	91*	0	0	-3
N#C/C(=C\c1ccc2c(c1)OCO2)C(N)=S	1	-1	7	32*
SMILES	CTSL1 counter	Rin1 Abl inh	Calb FLC	M18AAP inhibitor
COc1ccc(S(=O)(=O)Nc2cccc3c2O[C@H](CN(C)Cc2ccc(-c4ccccc4)cc2)[C@@H](C)CN([C@H](C)CO)C3=O)cc1	.	10	.	.
O=C(NCc1cccnc1)c1ccc(-c2cccc(Cl)c2Cl)o1	5	-3	61*	3
Nc1cc(=O)[nH]c(SCC(=O)NC2CCCCCCC2)n1	.	1	.	.
CCONC(=NC)c1nonc1N	3	-1	-2	1
COc1ccc2nc(SCC(=O)N3CCN(c4ccccc4F)CC3)c(C#N)cc2c1	.	.	.	3
CCc1ccc(N2C(=O)C(Cl)=C(N3CCCCCC3)C2=O)cc1	.	-1	-4	2
O=C1CSC(=S)N1N1C(=O)c2cccc([N+](=O)[O-])c2C1=O	0	.	?	43*
O=C(Oc1cc2oc(=O)c3c(c2cc1Cl)CCCC3)c1cccs1	-9	-3	95*	5
CC1CN(CCCCOc2ccc3ccccc3c2)CC(C)O1 (centres undefined)	19*	-2	-12	-4
Cc1cccc(NC(=O)CN(c2ccc(F)cc2)S(C)(=O)=O)c1	0	4	?	-16
Nc1ccc(Nc2ccccc2)c(Cl)c1	7	3	2	-47
CCc1nc2ccc(C(=O)N3CCN(C(=O)c4ccco4)CC3)cn2c1N(C)Cc1cccs1	.	3	.	.
COCCSc1nnc(NC(=O)CCS(=O)(=O)c2ccccc2)s1	-3	3	88*	-3
Cc1noc2ncnc(Sc3ccc(Br)cc3)c12	0	2	108*	-9
Cc1ccc(NS(=O)(=O)c2c(C)[nH]c(C)c2C(=O)N2CCCCC2)c(Br)c1	-7	3	-9	-2
NC(Cc1ccccc1)c1csc(Nc2nccc(C(F)(F)F)n2)n1 (centres undefined)	.	-4	.	.
O=c1nc(/C=C/c2cc([N+](=O)[O-])ccc2Cl)cc(C(F)(F)F)[nH]1	0	-2	89*	19
O=C(COC(=O)c1ccc(O)cc1)NCCc1c[nH]c2ccccc12	.	4	.	.
CCCCCCCSc1nc(N)cc(=O)[nH]1	6	1	103*	-3
Cc1cc(NC(=O)CSc2nc(C3CC3)nc3sc(C)c(C)c23)no1	2	1	0	-1
O=C(NCC1CCCO1)C(c1ccc(F)cc1)N(Cc1ccc(F)cc1)C(=O)Cn1nnc(-c2cccs2)n1 (centres undefined)	2	0	104*	-6
COc1ccccc1NC(=O)CN1CCN(c2ccccc2F)CC1	2	1	-2	-11
O=C1CC/C=C\C[C@@H](CC(=O)N(CCO)Cc2ccccc2)C(=O)N[C@H](Cc2c[nH]c3ccccc23)CO1	.	4	.	.
CC(=O)Nc1ccc(-c2ccnc3c2CC(C(=O)NCc2ccccc2)O3)cc1 (centres undefined)	.	-4	.	.
CC1(C(=O)NS(=O)(=O)c2cccc(Cl)c2)CCN1C(=O)COc1ccc(Cl)cc1 (centres undefined)	.	0	.	.
SMILES	CTSL1 counter	Rin1 Abl inh	Calb FLC	M18AAP inhibitor
CCN(Cc1ccccc1)N=Nc1ccccc1	.	-1	.	.
O=[N+]([O-])c1cc(S(=O)(=O)C(F)(F)F)ccc1Sc1nc2ccccc2s1	-2	-1	111*	-1
O=c1[nH]c2cc3c(cc2cc1CN(Cc1ccccc1)Cc1nnnn1Cc1ccco1)OCCO3	.	-1	7	30*
Cc1cc(C)cc(C(=O)Nn2cnnc2)c1	-2	-2	17	31*
COc1ccc(CNC(=O)CSc2nnc(-c3ccc(NC(C)=O)cc3)n2C)cc1	-2	1	15	5
Cc1ccc(NC(=O)CC2S/C(=N/c3nccs3)N(C)C2=O)cc1C (centres undefined)	41*	3	-2	1
CCN1/C(=C/c2sc(-c3ccccc3C)c[n+]2C)Sc2ccccc21	.	-3	106*	0
CN1/C(=C\C(=O)c2ccco2)C(C)(C)c2ccccc21	-1	-6	0	6
COC(=O)c1ccc(NS(=O)(=O)c2cc(-c3cc(C)no3)ccc2OC)cc1	1	2	88*	-5

Screening results from PubChem BioAssay.
